# Source: PubChem BioAssay (EPA / NIEHS)
# “And” between values parts separate entries of the source, which are not always exact repeats. Identical values can stand only once. The source made the active and inactive calls. How the source made its calls: active means hit-call score of the fitted dose curve at least 0.9, where 1 is the maximum; inactive means score below 0.9.
# Read-out: Vascular cell adhesion molecule 1 (VCAM1), VCAM1 (gene 7412)
# Assay: BSK_hDFCGF_VCAM1: BioMAP Diversity Plus: hDFCGF Assay for Vascular cell adhesion molecule 1 (VCAM1) Biomarker Activity (AID 2283065)
# Conditions: primary human foreskin fibroblasts; actives raise or lower the signal
# Experimental: BSK_hDFCGF is a cell-based, multiplexed-readout assay that uses foreskin fibroblast, a human skin primary cell, with measurements taken at 24 hours after chemical dosing in a 96-well plate.BSK_hDFCGF_VCAM1 is an assay component measured in the BSK_hDFCGF assay. It measures VCAM-1 antibody related to regulation of gene expression using ELISA technology.Data from the assay component BSK_hDFCGF_VCAM1 was analyzed into 1 assay endpoint. This assay endpoint, BSK_hDFCGF_VCAM1, was analyzed with bidirectional fitting relative to DMSO as the negative control and baseline of activity. Using a type of binding reporter, gain or loss-of-signal activity can be used to understand changes in the signaling as they relate to the gene VCAM1. Furthermore, this assay endpoint can be referred to as a primary readout, because this assay has produced multiple assay endpoints where this one serves a signaling function. To generalize the intended target to other relatable targets, this assay endpoint is annotated to the cell adhesion molecules intended target family, where the subfamily is Immunoglobulin CAM.
# The levels of cell surface (or secreted, indicated by the prefix "s") biomarker endpoints were measured by ELISA. Overt cytotoxicity to cells in confluent adherent cultures (all systems other than the BT system) was assessed by measuring total protein levels using sulforhodamine B (SRB) staining in parallel cultures at the time of biomarker measurements, indicated as SRB endpoints. For proliferation assays for adherent cell types, individual cell types are cultured at sub-confluence and relative cell numbers quantified by SRB staining at time points optimized for each system (48 h: 3C and CASM3C systems; 72 h: BT and HDF3CGF systems; 96 h: SAg system). SRB was performed by staining cells with 0.1% SRB after fixation with 10% TCA and reading wells at 560 nm.Viability and proliferation of PBMC (T cells) was quantified by Alamar Blue reduction for the SAg and BT systems. For PBMC viability (referred to as PBMC Cytotoxicity within the assay endpoint names), cells were plated (75,000/well in a 96-well plate) and then chemical samples added for 1 h before addition of activators, SEB and TSST-1 (20 ng/mL final concentration each). Cells were incubated for 90 h. Then, Alamar Blue (20 uL/well) (Invitrogen, Cat DAL1100) was added for 6 h, and the plates were read with a fluorescence microplate reader at 546/580 nm (excitation/emission). For PBMC proliferation, cells were plated and activated as above but incubated for only 16 h prior to addition of Alamar Blue. Plates were read after 6 h.
SMILES,outcome,AC50
CCCOC(=O)c1ccccc1C(=O)OCCC,inactive,–
CC(C)COP(=O)(OCC(C)C)OCC(C)C,inactive,–
O=P1(NCCCl)OCCCN1CCCl (stereo not drawn),inactive,–
O=[N+]([O-])O,inactive,–
COC(C)(C)CCC[C@H](C)C/C=C/C(C)=C/C(=O)OC(C)C,–,25 µM (active)
CC(C)(C)C(=O)CCl,–,12.2 µM (active)
CCc1cc(C)cc(CC)c1-c1c(OC(=O)C(C)(C)C)n2n(c1=O)CCOCC2,inactive,–
CC(=O)/C=C/c1ccccc1,inactive,–
[Cd+2].[Cl-].[Cl-],–,1.9 µM (active) and 2.23 µM (active)
Oc1ccc(C2(c3ccc(O)cc3)c3ccccc3-c3ccccc32)cc1,–,1.61 µM (active) and 1.41 µM (active)
CC(C)CCCCCCCOC(=O)c1ccccc1C(=O)OCCCCCCCC(C)C,inactive,–
COCC(=O)N(c1c(C)cccc1C)N1CCOC1=O,inactive,–
CCCCCCCCCCCC#N,–,20.6 µM (active)
O=C(O)CCCc1ccc(N(CCCl)CCCl)cc1,inactive,–
COc1ccc(CO)cc1,inactive,–
Clc1ccc(-c2ccccc2)cc1,inactive,–
C=CC(=O)OCC(CC)CCCC (stereo not drawn),–,16 µM (active)
CC(C)(C)C(O)C(Oc1ccc(-c2ccccc2)cc1)n1cncn1 (stereo not drawn),inactive,–
O=c1[nH]c(Cl)c(Cl)cc1Cl,inactive,–

SMILES,outcome,AC50
C=CCN(CC=C)C(=O)C(Cl)Cl,inactive,–
Oc1cc(Cl)ccc1Cl,inactive,–
CNC(=O)Oc1cc(C)c(SC)c(C)c1,inactive,–
O=[N+]([O-])C=Cc1ccccc1,–,1.41 µM (active)
O=c1c2ccccc2c(=O)c2c1cc(Cl)c1[nH]c3c([nH]c12)c(Cl)cc1c(=O)c2ccccc2c(=O)c13,–,14.4 µM (active)
CC(C)(c1cc(Cl)c(O)c(Cl)c1)c1cc(Cl)c(O)c(Cl)c1,–,10.5 µM (active)
O=C1C=CC(=O)C=C1,–,19 µM (active) and 12.8 µM (active)
N#CCCCCC#N,inactive,–
c1ccc(Nc2ccc3ccccc3c2)cc1,–,30.1 µM (active)
O=C1C(Cl)=C(Cl)C(=O)C(Cl)=C1Cl,–,11.1 µM (active)
O=S(=O)(c1ccccc1)c1ccccc1,inactive,–
Nc1ccc(-c2ccc(N)c(N)c2)cc1N,–,11.7 µM (active)
Cc1ccc(OP(=O)(Oc2ccc(C)cc2)Oc2ccc(C)cc2)cc1 (tested in a mixture with another compound),inactive,–
CC(C)CCCCCCCOP(=O)(Oc1ccccc1)Oc1ccccc1,–,5.85 µM (active)
O=C(CCl)c1ccccc1,–,2.56 µM (active)
CC1(C)[C@H](C(=O)O[C@H](C#N)c2cccc(Oc3ccccc3)c2)[C@@H]1C=C(Br)Br,inactive,–
CCCC[N+](CCCC)(CCCC)CCCC,inactive,–
CCC(C)c1cc([N+](=O)[O-])cc([N+](=O)[O-])c1OC(=O)C=C(C)C (stereo not drawn),–,5.91 µM (active)
O=[N+]([O-])c1ccc(Cl)cc1,inactive,–
